# Measured values published in paper PMC5540273 (PLoS ONE, 2017).
# Several values for one entry are separate records, joined by “and”; a condition that tells them apart may be missing. Identical values can stand only once. Like-named read-outs stand apart in the source and are kept apart here.
# Experiments:
# YANK3 = system: T1, YANK3; details: concentration: 1 μM, replicates: in singlicate, n = 1
# T1 construct: gene STK32C
# YES = system: T2, YES; details: concentration: 1 μM, replicates: in singlicate, n = 1
# T2 construct: gene YES1
# YSK1 = system: T3, YSK1; details: concentration: 1 μM, replicates: in singlicate, n = 1
# T3 construct: gene STK25
# YSK4 = system: T4, YSK4; details: concentration: 1 μM, replicates: in singlicate, n = 1
# T4 construct: gene MAP3K19
# ZAK = details: concentration: 1 μM, replicates: in singlicate, n = 1
# ZAP70 = details: concentration: 1 μM, replicates: in singlicate, n = 1
# p38-alpha = system: T5, p38-alpha; details: concentration: 1 μM, replicates: in singlicate, n = 1
# T5 construct: gene MAPK14
# p38-beta = system: T6, p38-beta; details: concentration: 1 μM, replicates: in singlicate; n = 1
# T6 construct: gene MAPK11
# p38-delta = details: concentration: 1 μM, replicates: in singlicate, n = 1
# p38-gamma = system: T7, p38-gamma; details: concentration: 1 μM, replicates: in singlicate, n = 1
# T7 construct: gene MAPK12
# 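Further: KINOMEscan kinase panel screen.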
Compound,%Inh (YANK3),%Inh (YES),%Inh (YSK1),%Inh (YSK4),%Inh (ZAK),%Inh (ZAP70),%Inh (p38-alpha),%Inh (p38-beta),%Inh (p38-delta),%Inh (p38-gamma),%Inh (YANK3; 1 µM),%Inh (YES; 1 µM),%Inh (YSK1; 1 µM),%Inh (YSK4; 1 µM),%Inh (ZAK; 1 µM),%Inh (ZAP70; 1 µM),%Inh (p38-delta; 1 µM),%Inh (p38-gamma; 1 µM),%Inh (p38-alpha; 1 µM)
NCC(NC(=O)c1cc(-c2cn[nH]c2)c(-c2ccnc3[nH]ccc23)s1)c1ccccc1.O=C(O)C(F)(F)F.O=C(O)C(F)(F)F (stereo not drawn) [GSK1325775],8%,0%,24%,99.8%,4%,0%,10%,0%,10%,27%,–,–,–,–,–,–,–,–,–
Fc1ccc(-c2ncn(CCCN3CCOCC3)c2-c2ccccn2)cc1 [SB-211742],0%,0%,0%,0%,0%,3%,2%,0%,2%,23%,–,–,–,–,–,–,–,–,–
Nc1nccc(-c2c(-c3ccc(F)cc3)ncn2C2CCN(CC(F)(F)F)CC2)n1 [SB-236560],0%,8%,0%,0%,0%,49%,96.6%,11%,8%,0%,–,–,–,–,–,–,–,–,–
CN1c2ccc(CNc3ccc(F)cc3)cc2-c2c(cnn2C)S1(=O)=O,0%,0%,0%,0%,0%,0%,0%,0%,0%,14%,–,–,–,–,–,–,–,–,–
COc1cc2ncn(-c3cc(OCc4sccc4Cl)c(C(N)=O)s3)c2cc1OC [GSK448459],0%,6%,0%,89%,0%,0%,0%,0%,23%,0%,–,–,–,–,–,–,–,–,–
Cc1c(Cn2c(C)nn3c(=O)cc(N4CCOC(C)C4)nc23)cccc1C(F)(F)F (stereo not drawn) [GSK2344444],13%,3%,0%,9%,0%,0%,0%,0%,17%,0%,–,–,–,–,–,–,–,–,–
Cl.Cl.Cl.Fc1ccc(-c2ncn(C3CCNCC3)c2-c2ccnc(Nc3ccccc3)n2)cc1 [SB-238039],–,–,–,–,–,–,100%,100%,–,–,58% and 48%,22% and 26%,10% and 0%,39% and 0%,11% and 0%,12% and 14%,98.6% and 99.7%,93.1% and 100%,–
N#Cc1ccc(-c2cc(-c3c[nH]nc3-c3ccccn3)ccn2)cc1 [GW693028],6%,13%,0%,33%,15%,0%,30%,0%,22%,0%,–,–,–,–,–,–,–,–,–
Cl.Oc1cccc(Nc2ccnc3cc(-c4ccncc4)ccc23)c1 [GW494601],0%,94.6%,7%,91.7%,84%,2%,50%,0%,25%,0%,–,–,–,–,–,–,–,–,–
Cc1cccc(-c2nc(Nc3ccc4ncsc4c3)c3ccccc3n2)n1 [GW867588],29%,0%,0%,11%,0%,10%,0%,0%,0%,0%,–,–,–,–,–,–,–,–,–
Cn1ccc2ncnc(Oc3ccc(NC(=O)Nc4ccncc4)c(Cl)c3)c21,9%,0%,3%,0%,0%,7%,0%,18%,4%,8%,–,–,–,–,–,–,–,–,–
CC(C)Oc1ccc2c(-c3ccnc(Nc4ccc(N5CCN(C)CC5)cc4)n3)cnn2n1 [GW696155],0%,54%,71%,99.8%,0%,65%,17%,0%,72%,62%,–,–,–,–,–,–,–,–,–
CN1c2ccc(NCc3ccc(F)cc3)cc2-c2c(cnn2C)S1(=O)=O,0%,0%,0%,8%,0%,0%,0%,0%,13%,0%,–,–,–,–,–,–,–,–,–
COc1ccc(S(=O)(=O)NC2CCN(c3cc(C)nc(Nc4cccc(C#N)c4)n3)CC2)cc1.O=C(O)C(F)(F)F [GSK1653539],0%,4%,20%,0%,0%,0%,9%,0%,28%,0%,–,–,–,–,–,–,–,–,–
COC(=O)Nc1nc2cc(Oc3ccc(NC(=O)Nc4cc(F)ccc4F)cc3)ccc2[nH]1.Cl [GW701424],0%,11%,13%,53%,98.8%,71%,37%,0%,29%,13%,–,–,–,–,–,–,–,–,–
Nc1nc(-c2ccc3c(N)n[nH]c3c2)cc(N2CCCC2)n1 [GSK2227430],0%,0%,9%,36%,0%,0%,0%,0%,25%,0%,–,–,–,–,–,–,–,–,–
Cc1ccc(NC(=O)c2ccnc(N3CCN(C)CC3)c2)cc1-c1ccc(C(=O)NCC2CC2)cc1 [GW775604],0%,0%,19%,0%,0%,0%,32%,35%,10%,0%,–,–,–,–,–,–,–,–,–

Compound,%Inh (YANK3),%Inh (YES),%Inh (YSK1),%Inh (YSK4),%Inh (ZAK),%Inh (ZAP70),%Inh (p38-alpha),%Inh (p38-beta),%Inh (p38-delta),%Inh (p38-gamma),%Inh (YANK3; 1 µM),%Inh (YES; 1 µM),%Inh (YSK1; 1 µM),%Inh (YSK4; 1 µM),%Inh (ZAK; 1 µM),%Inh (ZAP70; 1 µM),%Inh (p38-delta; 1 µM),%Inh (p38-gamma; 1 µM),%Inh (p38-alpha; 1 µM)
COc1ccc(CNC(=O)NC2CCN(c3ccnc(Nc4ccc(OC)cc4)n3)C2)cc1 (stereo not drawn) [GSK1379727],8%,3%,0%,36%,0%,0%,11%,0%,8%,45%,–,–,–,–,–,–,–,–,–
Cc1cccc(Cn2ccn3c(=O)cc(N4CCOCC4)nc23)c1 [GSK2297542],16%,19%,17%,12%,17%,0%,27%,0%,36%,51%,–,–,–,–,–,–,–,–,–
COc1cc2c(cc1OC[C@@H](O)CO)ncc1c3ccc(C#N)cc3[nH]c21,0%,0%,0%,90%,1%,0%,5%,15%,0%,18%,–,–,–,–,–,–,–,–,–
Cc1nnc(-c2ccc3ncc(-c4ccc(S(C)=O)cc4)n3c2)o1 (stereo not drawn),5%,0%,0%,3%,0%,0%,9%,1%,7%,10%,–,–,–,–,–,–,–,–,–
O=C(Nc1cccc(-c2nn3ncccc3c2-c2ccnc(Nc3cccc(C(F)(F)F)c3)n2)c1)c1c(F)cccc1F [GSK299495],10%,98.7%,0%,33%,87%,51%,43%,24%,53%,13%,–,–,–,–,–,–,–,–,–
CCCCCc1nc2c(N)ncnc2n1CCCCC [SKF-97255],0%,0%,12%,14%,13%,13%,0%,19%,0%,50%,–,–,–,–,–,–,–,–,–
COc1ccc(Nc2ncc(C#N)c(Nc3ccccc3C(N)=O)n2)cc1N1CCN(C)CC1.Cl [GSK1558669],48%,98.8%,95.2%,99.7%,64%,98.1%,0%,0%,0%,32%,–,–,–,–,–,–,–,–,–
O=c1cc(N2CCOCC2)nc2n(Cc3cccc(Cl)c3Cl)c(C3CC3)nn12 [GSK2358994],0%,9%,0%,0%,12%,10%,0%,8%,4%,23%,–,–,–,–,–,–,–,–,–
NCCNS(=O)(=O)c1ccc(-c2ccnc3[nH]ccc23)cc1 [GSK977617],–,–,–,–,–,0%,–,0%,–,–,8% and 0%,11% and 0%,32% and 25%,98.1% and 97.3%,18% and 0%,–,65% and 49%,29% and 55%,0% and 8%
O=C(NCCNc1ccnc(Nc2ccc(F)cc2)n1)Nc1ccccc1F [GSK1379880],0%,9%,0%,26%,0%,0%,0%,0%,52%,0%,–,–,–,–,–,–,–,–,–
O=c1cc(N2CCOCC2)nc2n(Cc3cccc(F)c3)ccn12 [GSK2297430],22%,16%,0%,33%,0%,0%,43%,0%,22%,0%,–,–,–,–,–,–,–,–,–
Cl.Nc1ncnc2occ(-c3ccc(NC(=O)Nc4cc(C(F)(F)F)ccc4F)cc3)c12 [SB-707548],7%,60%,50%,99.9%,42%,19%,86%,63%,93.4%,96.8%,–,–,–,–,–,–,–,–,–
COc1cc2c(cc1OCCN1CCN(C)CC1)ncc1c3ccc(C#N)cc3[nH]c21,35%,3%,0%,89%,0%,0%,0%,1%,7%,35%,–,–,–,–,–,–,–,–,–
CN(C1=C(c2ccccc2)C(=O)NC1=O)c1ccccc1 [SB-334860],17%,17%,21%,9%,79%,0%,0%,5%,22%,5%,–,–,–,–,–,–,–,–,–
[2H]C([2H])(c1cccc(C(F)(F)F)c1C)n1ccn2c(=O)nc(N3CCOCC3)cc12 [GSK2336394],0%,7%,0%,26%,4%,24%,0%,0%,46%,0%,–,–,–,–,–,–,–,–,–
COCCNC(=O)c1ccc(-c2cc(C(=O)NC3CC3)cc(F)c2C)cc1 [GW868318],22%,4%,0%,33%,23%,0%,100%,94%,0%,29%,–,–,–,–,–,–,–,–,–
